Most compounds without a hit are left out; they make up all but 3.3% or so of the library.
Sm TGR inh = qHTS Assay for the Inhibitors of Schistosoma Mansoni Peroxiredoxins | purified TGR, DTNB reduction, TNB absorbance 405 nm | Potency, µM (top dose mostly 114 µM), inactives show at the highest dose activity change, negative = inhibition, most hits filed as inhibitors | 360,000 tested, 3% active; also: nearly all actives have a fitted effect of over 60% in size
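Kinetic colorimetric format: TGR-catalysed, NADPH-driven DTNB reduction monitored via TNB absorbance. Enzyme dispensed at 20 nM; compound exposure 15 min at room temperature before reaction start.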
AmpC no deterg = qHTS Inhibitors of AmpC Beta-Lactamase (assay without detergent); AmpC nitrocefin hydrolysis, absorbance 480 nm, 0.0001% Triton; 330,000 tested, 0.52% active; Potency, µM (highest dose often 57.1 µM), inactives show top-dose activity change, negative = inhibition, actives largely listed as inhibitors; AID 485341, 2010; P00811;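 also: plate controls were no compound for no effect and no enzyme for full effect; nearly all actives have a fitted effect of over 20% in size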
Target sequence (P00811 whole entry, looked up): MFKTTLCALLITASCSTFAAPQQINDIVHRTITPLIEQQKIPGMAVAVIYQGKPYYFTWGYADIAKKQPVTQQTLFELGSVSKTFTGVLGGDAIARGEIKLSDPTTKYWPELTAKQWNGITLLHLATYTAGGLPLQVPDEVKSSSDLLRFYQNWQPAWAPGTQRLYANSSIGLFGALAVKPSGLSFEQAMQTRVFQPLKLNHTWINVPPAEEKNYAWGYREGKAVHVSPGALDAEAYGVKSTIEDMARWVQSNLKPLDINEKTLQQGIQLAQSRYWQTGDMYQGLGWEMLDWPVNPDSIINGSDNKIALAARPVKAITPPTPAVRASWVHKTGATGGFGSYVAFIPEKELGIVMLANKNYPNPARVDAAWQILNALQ
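AmpC (5.3 nM in the dispensed reagent) in 20 mM phosphate pH 7.0 with 0.01% (detergent screen) or 0.0001% Triton X-100 was preincubated with compounds for 15 min at room temperature. Nitrocefin was then added from an 800 uM solution, and hydrolysis was followed at 480 nm.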
AmpC inh detg = qHTS Inhibitors of AmpC Beta-Lactamase (assay with detergent). P00811. AmpC hydrolysis of nitrocefin, absorbance 480 nm, 0.01% Triton. Potency, µM (titrated, usually from 114 µM), without a hit: at the top dose activity change, negative = inhibition, usual class: inhibitors. 370,000 tested, 0.041% active. AID 485294, 2010;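 also: 0% = no-compound wells and -100% = no-enzyme wells; nearly all actives have a fitted effect of over 25% in size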
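20 mM phosphate pH 7.0 + 0.01% (detergent screen) or 0.0001% Triton X-100; 5.3 nM AmpC reagent; cpd preinc 15 min RT; nitrocefin (800 uM stock) to start; A480 q20 s × 4 min; Activity was normalised to no-enzyme and no-compound control wells.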
* hit, by the source's call; ? = inconclusive; . = no result given; ! = repeats disagree; [ ] = remark or other dose. Calls follow the shape of the dose curve; as a rule, active = well fitted curve in the direction sought with a large enough effect; inconclusive = small, poorly fitted or top-dose-only effect, or another doubt; inactive = no such curve, though single readings can be large; an effect the other way counts as inactive or inconclusive. Unless noted, % is scaled to controls: 0 for no effect and ±100 for the full control effect; potency is read from the fitted curve at half-maximal effect.

SMILES | Sm TGR inh | AmpC no deterg | AmpC inh detg
O=C(NNS(=O)(=O)c1ccc(Cl)cc1)c1cc(-c2ccccc2)nc2ccccc12 | -11% | 28µM* | -5%
O=C(NCCc1ccccc1Cl)C1CC(=O)N(C2CCCCC2)C1 (stereo unspecified) | 14% | 4% | -6%
CCOC(=O)N1CCN(C(=O)CS(=O)(=O)c2cn(Cc3ccccc3Cl)c3ccccc23)CC1 | -24% | 4µM* | ?
O=C(NCCN1CCCCC1)c1cc(Cl)ccc1Cl | -20% | -10% | ?
COc1ccc(NC(=O)c2nnn(Cc3ccc(Br)cc3F)c2N)c(OC)c1 | 2% | . | -8%
CCn1c(C)c(CS(=O)(=O)c2ccccc2)[nH]c1=O | 0.028µM* | -18% | -6%
O=c1c(Br)c(Br)cnn1-c1ccccc1 | 3.2µM* | -4% | -9%
Fc1cccc(NC(=S)Nc2ccc(Br)cc2)c1 | 20µM* | -49% | -2%
O=C(COC(=O)c1ccc([N+](=O)[O-])s1)Nc1ccc(F)cc1 | 14µM* | -25% | 0%
Cn1cc(S(=O)(=O)N2CCOCC2)cc1C(=O)NCCc1ccccc1 | 89µM* | -20% | -6%
COC(=O)Cc1c(O)ccn(CCc2ccc(S(N)(=O)=O)cc2)c1=O | 4% | -22% | 6%
O=C(/C=C/c1cccs1)Nc1nccs1 | 8% | -14% | 4%
Cc1onc(-c2ccccc2Cl)c1C(=O)N[C@@H]1C(=O)N2[C@@H]1SC(C)(C)[C@@H]2C(=O)O | -3% | 0.79µM* | 0.35µM*
COc1cc(CC2COC(c3ccc(O)c(OC)c3)C2COC(C)=O)ccc1O (stereo unspecified) | 40µM* | -36% | -4%
CC1CCN(c2ccccc2NC(=S)NC(=O)c2cccs2)CC1 | 3% | 10µM* | -3%
COc1cccc(C2=C(C(C)=O)Sc3nncn3N2C(C)=O)c1 | ? | . | 1%
O=C(O)c1cccc(-n2cccc2/C=C2/NC(=O)N(c3cccc(Cl)c3)C2=O)c1 | -21% | -39% | 3%
O=C(Cn1nc(CNc2ccc(Cl)cc2)[n+]2c1CCCCC2)c1ccc(Br)cc1 | -10% | 185% | 2%
CCC(=O)N1N=C(c2c(O)n(C)c(=O)n(C)c2=O)CC1c1ccccc1 (stereo unspecified) | 10% | -15% | 0%
CN(Cc1ccccc1)c1nc(-c2cccc([N+](=O)[O-])c2)nc2ccccc12 | 4% | -14% | -7%
COc1ccc(C(=O)CSc2nc(C)cc(C)c2C(=O)Nc2ccccc2C)cc1 | -1% | . | 14%
CCOc1ccc(CCNC(=O)c2cc(C)nc3c2c(C)nn3-c2cccc(F)c2)cc1 | 1% | . | -3%
Cc1cccc(OCc2nnc(SCC(=O)O)n2-c2ccccc2)c1 | 9% | 0% | ?
COc1ccc(-c2cc(-c3ccco3)[nH]c(=O)c2C#N)cc1OC | 4µM* | -54% | -1%
O=C1CC(N2CCN(c3ccc(O)cc3)CC2)C(=O)N1c1ccc2c(c1)OCO2 (stereo unspecified) | . | -12% | 5%
SMILES | Sm TGR inh | AmpC no deterg | AmpC inh detg
Cc1nnc(Sc2cc(NCCO)c([N+](=O)[O-])c3nonc23)s1 | ? | -57% | ?
CC(=O)c1ccc2c(c1)C1C=CCC1C(c1ccncc1)N2 (stereo unspecified) | ? | 81% | -10%
O=C(Nc1ccc(F)cc1)C1CCCN(C2=NS(=O)(=O)c3ccccc32)C1 (stereo unspecified) | -7% | 1% | ?
CC(=O)c1ccc(-c2ccc(C(=O)NC3CCCCCC3)o2)cc1 | 22µM* | -22%[11.4 µM] | ?
CC(C)[C@@H](NC(=O)C1CCC(CNC(=O)[C@H](Cc2ccccc2)NC(=O)OC(C)(C)C)CC1)C(=O)O (stereo partly specified) | 13% | -13% | -13%
O=C(COC(=O)CCOc1ccccc1)NCc1ccco1 | 35µM* | -4% | ?
O=C(N/N=C/c1ccco1)c1cccc(N2Cc3ccccc3C2)c1 | 3.5µM* | -29% | 0%
CCC(=O)CC(c1ccccc1)c1c(O)c2ccccc2sc1=O (stereo unspecified) | 4% | -27% | -4%
COc1cc(C2SCC(=O)N2Cc2ccccc2)cc(OC)c1OC (stereo unspecified) | 6% | 0% | 0%
CCCn1c2ccccc2c2cnn(CC(=O)NCC3CCN(Cc4ccccc4C)CC3)c(=O)c21 | -3% | . | 1%
CC(C)(C)c1ccc(C(=O)NCCc2ccccc2)cc1 | 3% | -20% | -3%
Cc1[nH]c2ccccc2c1C(=O)CN1CCN(C2CCCCC2)CC1 | 40µM* | -17% | 7%
COc1cccc(NC(=O)Cn2c(CCC(=O)O)ccc2-c2cccs2)c1 | -20% | -23% | 0%
CC1CCC2(CC1)NC(=O)N(CC(=O)N1CCN(S(=O)(=O)c3ccc4c(c3)CCC4)CC1)C2=O (stereo unspecified) | -25% | -12% | -8%
O=C(C1=C[C@H](c2csc3ccccc23)C[C@H](OCCCCO)O1)N1CCOCC1 | ? | 118% | 0%
O=c1cc(-c2ccc(O)cc2)oc2c1ccc1ccccc12 | -4% | 9% | -11%
O=C(CN1C(=O)C2CC=CCC2C1=O)Nc1ccc(S(=O)(=O)Nc2nccs2)cc1 (stereo unspecified) | 6% | -32% | 5%
CCOc1cc(/C=N/NC(=O)c2ccccn2)ccc1OC(=O)c1ccc(F)cc1 | 50µM* | -3% | 6%
CCN(CC)CCN1C(=O)C(O)=C(C(=O)c2cccs2)C1c1ccc(C)o1 (stereo unspecified) | 28µM* | -11% | 3%
Cc1ccc(S(=O)(=O)N2CCC3(CC2)OCCN3S(=O)(=O)c2c(C)cc(C)cc2C)cc1 | 3% | -32% | -15%
CCc1ccc(S(=O)(=O)c2nnn3c2nc(NCc2cccs2)c2sccc23)cc1 | 1% | . | 1%
COc1ccc(OC)c2c1sc(=NC(=O)c1cccc(N3C(=O)CCC3=O)c1)n2C | -2% | 40µM* | ?
O=C(N/C(=C\c1ccco1)C(=O)N1CCCC1CO)c1ccccc1 (stereo unspecified) | 35µM* | 0% | -3%
COc1ccc(/C=C2/C(=O)N(c3nc4ccccc4s3)N=C2CSc2ccc(Cl)cc2)cc1 | -14% | 16µM* | -12%
Cc1ccc2nsnc2c1NC(=O)COc1ccccc1 | -6% | -1% | -1%
SMILES | Sm TGR inh | AmpC no deterg | AmpC inh detg
Cc1ccc(C(=O)Nc2ncccc2O)cc1S(=O)(=O)N1CCCCC1 | -8% | -23% | 0%
COc1ccc(C(C)=O)cc1CSc1nnc(C)s1 | 45µM* | -9% | -6%
COc1cccc(N2CCN(C(=O)/C=C/c3ccco3)CC2)c1 | 22µM* | 37% | 7%
O=C(CSc1nc2ccccc2c(=O)n1CCCN1CCOCC1)NC12CC3CC(CC(C3)C1)C2 | -1% | 216% | -7%
O=C(Nc1ccc(Cl)cc1)NC1CCCCC1Cc1ccco1 (stereo unspecified) | -13% | -1% | ?
CC(C)N(Cc1cn(C)nc1-c1cccc(Cl)c1)CC1CCC(=O)N1 (stereo unspecified) | 31% | 138% | 3%
Cc1ccc(NC(=O)c2ncn(CC(=O)NCc3nc4ccccc4[nH]3)n2)cc1C | . | -16% | .
COC(=O)[C@]1(CC(C)C)N[C@H](c2ccc(-c3ccc(Cl)c(Cl)c3)cc2)[C@@H]2C(=O)N(C)C(=O)[C@@H]21 | -20% | -4% | -13%
O=C(CCNC(=O)Cn1ccc2ccccc2c1=O)NCC1CCCC1c1ccccc1 (stereo unspecified) | 5% | -2% | 10%
